In general, AC50 refers to the midpoint of the concentration-response curve, whichever way the signal moves.

In PubChem BioAssay AID2284353 (EPA ToxCast) one finds AC50 data, which are given here for five molecules.

Records with an inconclusive call do not appear. Activity calls are given as the source filed them. The calls were made as follows: active = hit-call score of the fitted dose curve at least 0.9, where 1 is the maximum; inconclusive = response in the unintended direction; inactive = score below 0.9.

The subject of the assay is Japanese medaka Peroxisome Proliferator-activated Receptor gamma (PPARg), gene 100304459. As to the kind of experiment: ATG_jmPPARg_EcoTox2: Attagene TRANS-FACTORIAL EcoTox-2 HepG2 Assay for Japanese medaka Peroxisome Proliferator-activated Receptor gamma (PPARg). On the procedure:
ATG_EcoTox2 is a cell-based, multiplexed assay created by modifying the existing Attagene TRANS-FACTORIAL system to include a panel of nuclear receptors from some or all the following species: human (Homo sapiens), african clawed frog (Xenopus laevis), rainbow trout (Oncorhynchus mykiss), japanese medaka (Oryzias latipes), and zebrafish (Danio rerio). The ECOTOX2-FACTORIAL format uses HepG2, a human liver cell line, with measurements taken at 24 hours after chemical dosing in a 24-well plate. ATG_jmPPARg_EcoTox2 is one of 29 assay components calculated in the ATG_EcoTox2 assay. It is designed to make measurements of mRNA induction, a form of inducible reporter, as detected with fluorescence intensity signals by Reverse transcription polymerase chain reaction (RT-PCR) and Capillary electrophoresis technology.The assay endpoint ATG_jmPPARg_EcoTox2 was analyzed in the positive analysis fitting direction relative to DMSO as the negative control and baseline of activity. Using a type of inducible reporter, measures of mRNA for gain-of-signal activity can be used to understand the reporter gene at the transcription factor-level as they relate to the gene PPARg. Furthermore, this assay endpoint can be referred to as a primary readout, because this assay has produced multiple assay endpoints where this one serves a reporter gene function. To generalize the intended target to other relatable targets, this assay endpoint is annotated to the nuclear receptor intended target family, where the subfamily is non-steroidal.
Human liver HepG2 cells are transiently transfected with multiple reporter transcription units (MRTUs) in 6-well plates using FuGene 6 reagent (Roche; 3 ml FuGene/1 mg DNA). The MRTU constructs are regulated by a cis-regulating element (promoter). Each RTU expresses a GAL4-UAS that regulates the transcription of a nearby target reporter gene sequence. A major difference between the CIS and TRANS system is that in CIS activities of endogenous TFs are measured, whereas the TRANS assay evaluates changes in activities of exogenous, chimeric NR-Gal4 proteins. […] At the end of 24 hour incubation, total RNA was isolated using TriZol reagent (Invitrogen). The isolated RNA is then reverse-transcribed using oligo(dT) primer and Mo-MLV reverse transcriptase (Invitrogen) with DNAse I (Ambion) treatment for 30 min. The one-tenth of the produced cDNA was amplified by PCR using Taq DNA polymerase (Invitrogen) and two reporter sequence-specific primers. The PCR products were fluorescently labeled by primer extension with 6-arboxyfluorescein (6-FAM) 5'-labeled reporter sequence-specific primer (2 min at 95 C, 20 s at 68 C and 10 min at 72 C) and these products were digested with 5U of HpaI (New England Biolabs) for 2h at 37 C. The fragments were purified using Qiaquick PCR columns (Qiagen), analyzed on an ABI 3130xL genetic analyzer (Applied Biosystems) with peak positions identified by using a set of X-rhodamine (ROX)-labeled MapMarker1000 molecular weight standards (BioVentures). The raw capillary electrophoresis data was processed using Attagraph software (Attagene).
In the case of `CCCCOCN(C(=O)CCl)c1c(CC)cccc1CC`, the AC50 is 4.6 µM (active).

On to `[Cl][Sn]([c]1ccccc1)([c]1ccccc1)[c]1ccccc1`, for which the AC50 was 0.382 µM (active).

Regarding `O=C(O)C(F)(F)C(F)(F)C(F)(F)C(F)(F)C(F)(F)C(F)(F)C(F)(F)F`, the AC50 was 75 µM (active).

Consider `O=S(=O)(O)C(F)(F)C(F)(F)C(F)(F)C(F)(F)C(F)(F)C(F)(F)F`, for which the AC50 was 76.1 µM (active).

In the case of `O=P(Oc1ccccc1)(Oc1ccccc1)Oc1ccccc1`, the AC50 is 30.6 µM (active).
